These results are taken from PubChem BioAssay (NCI).

Compounds without any hit were thinned out: in the full panel of roughly 83,000, 20% have a hit.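 Single-concentration screen, 48 h exposure, 96-well plates. Endpoint: percent growth. Below 10 = active.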 Activity calls are given as the source filed them.

The test system of this assay is HL-60(TB) leukemia. Put plainly: NCI-60 one-dose screen, 48 h (100 = growth as untreated, 0 = no growth, -100 = all killed). To be noted: 10 µM unless noted.
With `COc1cccc2c1C(=O)c1c(O)c3c(c(O)c1C2=O)C[C@](O)(C(=O)CO)C[C@H]3O[C@@H]1C[C@@H](NC(=O)CCCCCN(C)C2(c3ccc(F)cc3)CC3CCC2C3)[C@H](O)[C@@H](C)O1` (stereo not given in full), the growth is 84.9% (inactive).

Turning to `O=C(CN1CCN(c2ccc(Cl)cc2)CC1)N1CCN(c2nnc(-c3ccc(Cl)cc3)c(-c3ccc(Cl)cc3)n2)CC1`, the growth was 41.4% (inactive).

Regarding `Cc1cnc(NC(=O)Nc2cc(Br)c(C)cc2OC[C@@H]2CNCCO2)cn1`, the growth is -25.3% (active).

Turning to `O=C1/C(=C/c2ccc(-c3ccc(Cl)cc3)o2)SC(=S)N1CCc1ccc(O)cc1`, the growth is 8.32% (active).

For the compound `COC(=O)c1c2c(c(C)[n+]([O-])c1C)C(=O)C(NCc1ccc(OC)cc1)=CC2=O`, the growth is -51.1% (active).

As to `N#Cc1nc(-c2ccc(Cl)cc2)oc1S(=O)(=O)N1CCN(c2ccc(F)cc2)CC1`, the growth is 66.3% (inactive).

With `C=C/C(C)=C/C[C@]1(C)[C@H](C)[C@@H](OC(=O)CCC)[C@H](O)[C@@]23C(=C[C@H](OC)C[C@@H]12)[C@@H](OC(=O)CCC)O[C@H]3OC(C)=O`, the growth is -43.9% (active).

As to `COc1cc(/C=C/C(=O)C(C(=O)/C=C/c2ccc(OC(=O)CCNc3nnc(C)s3)c(OC)c2)C(=O)CCNc2nnc(C)s2)ccc1OC(=O)CCNc1nnc(C)s1`, the growth was -40.1% (active).

As to `COc1ccc2[nH]c(=O)c(/C=N/Nc3nc(-c4ccccc4)cs3)c(O)c2c1`, the growth is 83.9% (inactive).

Take `Cc1cc(Cl)ccc1NC(=O)/C(Cl)=C1/Sc2ccccc2NC1=O`: the growth is 93.1% (inactive).

Take `CN(C)CCOc1ccc(/C(=C(/CCCCCCCCCC[P+](c2ccccc2)(c2ccccc2)c2ccccc2)c2ccccc2)c2ccccc2)cc1`: the growth is -62.1% (active).

Turning to `Cc1nc2sc(C(=O)Nc3cccc(Cl)c3C)c(N)c2cc1C(O)c1ccccc1` (stereo not given), the growth is -42.3% (active).

In the case of `O=C(NS(=O)(=O)c1ccccc1)n1cc(-c2ccncc2)c(-c2ccc(Cl)c(O)c2)n1`, the growth was 94% (inactive).

Regarding `Nc1c(Cl)cc2c(c1Br)C(=O)c1ccccc1C2=O`, the growth is 70.7% (inactive).

Take `CCc1ccccc1NC(=O)c1sc2nc3c(cc2c1N)CCCC3`: the growth was 2.66% (active).

With `CC1Cc2c(Cl)ncnc2N(C)c2ccc(O)cc21` (stereo not given), the growth is 91.4% (inactive).

Consider `COc1ccc(-c2c(-c3cc4c(c(OC)c3OC)OCO4)noc2N)cc1`, for which the growth was 16.8% (inactive).

As to `Oc1ccc(/C=N/Nc2nc3ccccc3s2)c(O)c1`, the growth was 0.859% (active).

As to `COc1cc(C(=O)/C=C/c2c(C)n([O-])c3ccc(Cl)cc3[n+]2=O)cc(OC)c1OC`, the growth is -59.5% (active).

Regarding `CC1(C)CC[C@]2(C(=O)NCC#CCN3CCOCC3)CC[C@]3(C)C(=CC[C@@H]4[C@@]5(C)Cc6c([nH]c7ccccc67)C(C)(C)[C@@H]5CC[C@]43C)[C@@H]2C1`, the growth was 62.7% (inactive).

In the case of `CCN(CC)CCNc1ccc(Cl)cc1Cl`, the growth was 92.9% (inactive).

Take `CCCCCCCCCCCCCCCCCCOP(=O)(O)O`: the growth is 102% (inactive).

Take `COc1ccc(-c2cc(/C=C3\C(=O)Nc4cc(Cl)ccc43)[nH]n2)cc1`: the growth was -11.7% (active).

With `CC(=O)CC(=O)c1ccccc1.[Cu+2]`, the growth was 67.2% (inactive).

Turning to `C=C1CC[C@@H]2[C@](C)(COC(C)=O)[C@H](OC(C)=O)CC[C@@]2(C)[C@@H]1CC(NCc1ccc(F)cc1)C1=CCOC1=O` (stereo not given in full), the growth was -9.52% (active).

With `CCN(CC)CCOc1ccc(Cl)c(C)c1`, the growth was 113% (inactive).

For the compound `CCc1cccc(Sc2cc(C(=O)N3Cc4ccc(OCCN(C)C)cc4C3)ccc2O)c1`, the growth is 50.3% (inactive).

With `Nc1ccccc1-c1ccc(-c2ccc(Cl)cc2)c2c1[nH]c1ccccc12`, the growth is 70.9% (inactive).

Take `O=C(NO)c1ccc(Cn2c(=O)n(CCc3ccccc3)c(=O)c3ccccc32)cc1`: the growth is 36.2% (inactive).

As to `O=C1Nc2ccc(F)cc2/C1=C\c1nc(-c2ccccc2F)n2ccccc12`, the growth was 120% (inactive).

Take `COC(=O)[C@]12CC[C@@H](C)[C@H](C)[C@@H]1C1=CC[C@@H]3[C@@]4(C)C[C@@H](OC(=O)/C=C/c5ccccc5)[C@H](O)[C@@](C)(CO)[C@@H]4[C@H](O)C[C@@]3(C)[C@]1(C)CC2`: the growth was -20.6% (active).

As to `CCCc1n(Cc2ccc3ccccc3n2)cc[n+]1Cc1ccc2ccccc2c1`, the growth was -53.7% (active).

Regarding `CCN(CC)CCCNC(=O)c1ccc(N)cc1O`, the growth is 82.4% (inactive).

With `C(=C\c1ccccc1)/CN1CCN(C(c2ccccc2)c2ccccc2)CC1`, the growth is 85.3% (inactive).

For `CS(=O)CCCCCN=C=S` (stereo not given), the growth is -33.9% (active).

As to `O=C(Nc1cccc(Cl)c1)Nc1nccs1`, the growth was 88.7% (inactive).

For the compound `Cc1ccccc1NC(=O)Oc1ccc(Cl)cc1C(=O)c1ccccc1`, the growth was 103% (inactive).

Take `Nc1ncccc1O`: the growth was 51.6% (inactive).

`N#Cc1c(-c2ccc(Cl)cc2)csc1NC(=O)Nc1ccc(Cl)c(C(F)(F)F)c1`: the growth was -34.2% (active).

With `COc1cc2nc3cc([N+](=O)[O-])ccc3c(Cl)c2cc1OC`, the growth was 109% (inactive).
